Test [1] in a line: resazurin metabolic signal in HepG2 cells – cell-based, resazurin fluorescence, 24 h, PK04 Diversity Set, profiling panel (AID 1172). Further: test concentration not given here. The settings on record: HepG2 viability, higher = more signal. In general terms: Alamar Blue is a resazurin reagent that responds to reducing activity.
Test [2] can be described thus: budding yeast growth changes without added modifier – OD600, strain BY4716, 24 h, basal condition, primary screen (AID 1173). The settings on record: S. cerevisiae BY4716 growth, OD600, 24 h; higher = more signal, called active from +8 up or from −8 down.
Test [3] in a line: viability profiling in MM1S myeloma cells – cell-based, resazurin fluorescence, basal, 24 h, PK04 Diversity Set, profiling panel (AID 1174). Further: test concentration not given here. The settings on record: higher = more signal, called active from +8 up or from −8 down.
Test [4] concerns the target Dihydroorotate dehydrogenase (quinone), mitochondrial (Plasmodium falciparum (isolate 3D7)) (UniProt Q08210). Nature of the test: inhibition of P. falciparum DHODH – biochemical, C-terminal His tag, absorbance 600 nm, primary screen (AID 1175).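 Further: recombinant parasite enzyme with a five histidine tag at its C terminus; test concentration not given here.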 The settings on record: PfDHODH enzyme, DCIP absorbance 600 nm; higher = more signal, called active from +8 up or from −8 down.

The nature of test [5]: inhibition of PAO1 biofilm formation – strain PAO1, LB-PBS medium, absorbance 600 nm, primary screen (AID 1176). Further: test concentration not given here. The conditions noted are these: P. aeruginosa PAO1 growth/biofilm, A600, 12 h; higher = more signal.
A short description of test [6]: growth modulation of vineyard yeast isolate – strain RM11-1a, OD600, basal, 24 h, primary screen (AID 1177).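 Further: cultures grown under basal conditions with no added stressor; test concentration not given here.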 The settings on record: S. cerevisiae RM11-1a growth, OD600, 24 h; higher = more signal, called active from +8 up or from −8 down.
Test [7] can be described thus: growth of efflux-deficient E. coli DRC39 – strain DRC39, OD650, 24 h, E. coli filamentation inducers, primary screen (AID 1178).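 Further: growth measured as culture turbidity by optical density at 650 nm; test concentration not given here.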 The settings on record: E. coli DRC39 acrAB, higher = more signal, called active from +8 up or from −8 down.
Test [8] in a line: growth of efflux-deficient E. coli DRC39 – strain DRC39, OD650, 48 h, E. coli filamentation inducers, primary screen (AID 1179).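 Further: screen aims at cell division blockers that make cells filament.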 The conditions noted are these: E. coli DRC39 delta-acrAB growth, higher = more signal, called active from +8 up or from −8 down.
A short description of test [9]: viability profiling in RPMI8226 myeloma cells – cell-based, resazurin fluorescence, basal, 24 h, PK04 Diversity Set, profiling panel (AID 1180).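 Further: RPMI8826 multiple myeloma cell line at 5000 cells per well; test concentration not given here.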 The conditions noted are these: higher = more signal.
The target of test [10] is E3 ubiquitin-protein ligase XIAP (Homo sapiens) (UniProt P98170). Put plainly: small molecules binding XIAP protein – biophysical, small-molecule microarray, fluorescence 635 nm, primary screen (AID 1181).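 Further: score merges 667 nm emission and signal to noise over triplicate slides.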 The conditions noted are these: higher = more signal.

This note sets out measurements from PubChem BioAssay.

Active and inactive are the calls of the source. Unless noted, how the calls were made is not given here.

Dihydroorotate dehydrogenase (quinone), mitochondrial (Plasmodium falciparum (isolate 3D7)), sequence (Q08210 whole entry, looked up): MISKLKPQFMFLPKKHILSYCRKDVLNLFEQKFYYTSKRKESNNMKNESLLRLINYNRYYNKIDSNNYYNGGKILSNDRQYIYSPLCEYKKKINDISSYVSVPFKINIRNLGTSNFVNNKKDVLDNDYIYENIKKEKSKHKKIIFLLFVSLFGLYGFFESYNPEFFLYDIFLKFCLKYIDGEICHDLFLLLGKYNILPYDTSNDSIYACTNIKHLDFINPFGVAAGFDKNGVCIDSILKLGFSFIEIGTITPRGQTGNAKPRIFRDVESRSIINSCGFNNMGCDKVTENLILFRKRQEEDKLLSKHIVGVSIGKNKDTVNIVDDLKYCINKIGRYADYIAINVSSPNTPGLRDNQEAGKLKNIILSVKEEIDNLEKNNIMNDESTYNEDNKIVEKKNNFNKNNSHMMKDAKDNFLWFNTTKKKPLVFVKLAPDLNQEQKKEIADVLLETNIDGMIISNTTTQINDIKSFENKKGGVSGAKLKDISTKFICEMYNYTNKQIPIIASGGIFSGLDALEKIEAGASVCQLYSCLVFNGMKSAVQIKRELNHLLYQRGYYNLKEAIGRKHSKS
E3 ubiquitin-protein ligase XIAP (Homo sapiens), sequence (P98170 whole entry, looked up): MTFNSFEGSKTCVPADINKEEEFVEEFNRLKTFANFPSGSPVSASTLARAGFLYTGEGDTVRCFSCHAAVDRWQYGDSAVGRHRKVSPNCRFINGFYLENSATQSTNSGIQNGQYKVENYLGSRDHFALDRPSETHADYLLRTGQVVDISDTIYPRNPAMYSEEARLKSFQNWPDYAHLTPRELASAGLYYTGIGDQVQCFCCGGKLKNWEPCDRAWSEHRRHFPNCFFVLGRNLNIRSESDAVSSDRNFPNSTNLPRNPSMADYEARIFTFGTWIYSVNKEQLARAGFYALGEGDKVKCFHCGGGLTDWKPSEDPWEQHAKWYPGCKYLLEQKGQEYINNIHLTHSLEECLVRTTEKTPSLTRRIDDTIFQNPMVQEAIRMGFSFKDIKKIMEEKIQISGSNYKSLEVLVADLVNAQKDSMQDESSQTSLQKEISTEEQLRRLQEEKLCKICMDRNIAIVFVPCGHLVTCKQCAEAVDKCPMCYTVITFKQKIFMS

With `C=C(/C(=C/C[C@@H](OC(=O)c1ccncc1)c1ccc(OCCO)cc1)c1cc(C(=O)OC)ccc1OC)C(C)C`, the z-score in test [1] is 1.54; in test [2] it was 0.542 (inactive); in [3], 0.288 (inactive); in [5], 0.224 (inactive); in [6] it was -0.0338 (inactive); in [7] it was 0.945 (inactive). For the same compound, the results for the z-score in test [8] and in test [9] were 0.52 (inactive) and 0.352, respectively. Further, the composite z-score in test [4] was -0.444 (inactive); in [10] it was -0.0916.

Regarding `C=CCN1C(=O)[C@@]2(CCC(=O)OC(C)(C)C)N=C(c3ccc(OCCCO)cc3)O[C@H]2c2ccccc21`, the z-score in test [1] was -0.648; in [2], -1.23 (inactive); in test [3], -3.26 (inactive); in [5] it was 1.77 (inactive); in test [6], -0.169 (inactive); in test [7], 0.636 (inactive). Moreover, the z-score is -0.242 (inactive) in test [8] and -4.47 in [9]. Also, the values for the composite z-score in test [4] and in test [10] were 0.407 (inactive) and 0.21, respectively.

With `CN1C(=O)C2C=CC(C(O)Cc3ccccc3)N(N(c3ccccc3)c3ccccc3)C2C1=O` (stereo not given), the z-score in test [1] was -0.567; in test [2], -0.519 (inactive); in test [3], -1.62 (inactive); in test [5], 0.543 (inactive); in test [6] it was 0.303 (inactive); in [7] it was -0.804 (inactive). The z-score in [8] is -0.233 (inactive); in test [9] it was -0.855. In addition, the composite z-score in [4] was -0.443 (inactive); in test [10] it was 0.0918.

In the case of `CN(C)CCCCNC(=O)[C@H]1C[C@H]2C(=O)N[C@@H](CCCCN(C)C)C(=O)N2[C@H]1c1cccc(OCCO)c1`, the z-score in test [1] is 1.11; in [2], 0.427 (inactive); in test [3] it was 0.895 (inactive); in test [5], -1.48 (inactive); in test [6], 0.807 (inactive); in [7], 0.0233 (inactive). Besides, the z-score in test [8] is -0.0221 (inactive); in test [9], 0.45. Besides, the composite z-score in [4] is -0.493 (inactive); in test [10] it was -0.0559.

As to `CC(C)(C)OC(=O)CC[C@]1(C(=O)NCCN2CCOCC2)N=C(c2ccc(OCCCO)cc2)O[C@H]1c1ccccc1`, the z-score was -0.385 in test [1]; 0.26 (inactive) in test [2]; 0.0457 (inactive) in test [3]; -0.347 (inactive) in test [5]; 0.574 (inactive) in [6]; -0.0656 (inactive) in [7]. Further, the results for the z-score in test [8] and in [9] were -0.448 (inactive) and 0.13, respectively. Also, the composite z-score in [4] was -1.63 (inactive); in test [10], -0.031.

For `C=CCOC(=O)[C@@H]1[C@H]2C(=O)O[C@H](c3ccccc3)[C@H](c3ccccc3)N2[C@H](c2ccc(OCCOC(=O)[C@H]3C[C@H]4C(=O)N[C@@H](CC(C)C)C(=O)N4[C@H]3c3ccc(O)cc3)cc2)[C@@]12C(=O)Nc1ccc(I)cc12`, the z-score in [1] was 0.206; in test [2], 1.26 (inactive); in test [3] it was 0.219 (inactive); in test [5], 2.44 (inactive); in [6] it was 1.6 (inactive); in test [7] it was 0.869 (inactive). Besides, the z-score is 1.2 (inactive) in test [8] and 0.597 in [9]. The composite z-score in test [4] is 0.106 (inactive); in test [10] it was 0.0819.

Consider `CCCCC(CC)C(O)C1C=CC2C(=O)N(c3ccccc3)C(=O)C2N1Nc1ccc([N+](=O)[O-])cc1` (stereo not given), for which the z-score in test [1] was -0.383; in test [2], -0.148 (inactive); in [3], -0.201 (inactive); in test [5], 0.837 (inactive); in test [6], -0.066 (inactive); in test [7] it was -0.948 (inactive). Further, the z-score in test [8] was -0.979 (inactive); in [9], -0.759. For the same compound, the composite z-score was 0.41 (inactive) in test [4] and -0.02 in test [10].

Consider `CCOC(=O)C[C@H]1[C@H](OC(=O)c2ccc(-c3ccccc3)cc2)[C@@H](NC(=O)c2ccc3ccccc3c2)c2cc(OCCCO)ccc2N1C(=O)c1ccc2ccccc2n1`, for which the z-score was -0.138 in [1]; -0.158 (inactive) in test [2]; 0.175 (inactive) in test [3]; 0.927 (inactive) in [5]; -0.736 (inactive) in [6]; -0.936 (inactive) in test [7]. Moreover, the z-score is -0.808 (inactive) in [8] and -0.152 in [9]. Further, the composite z-score in test [4] is -0.746 (inactive); in test [10], -0.394.

`CCOc1cc(C(O)C2C=CC3C(=O)N(C)C(=O)C3N2N2CCCCC2)ccc1O` (stereo not given): the z-score is -1.1 in test [1]; 1.62 (inactive) in test [2]; -0.791 (inactive) in [3]; 0.614 (inactive) in [5]; 2.07 (inactive) in test [6]; -0.637 (inactive) in [7]. For the same compound, the z-score was -0.8 (inactive) in test [8] and -0.698 in [9]. Also, the figures for the composite z-score in [4] and in test [10] were 0.66 (inactive) and 0.179, respectively.

`CCOC(=CC(=O)OC)CC(O)c1cccc(Cl)c1` (stereo not given): the z-score in [1] was 0.217; in [2], -8.62 (active); in [3], -0.0412 (inactive); in test [5], 0.16 (inactive); in test [6], -2.91 (inactive); in test [7], 0.121 (inactive). The z-score was 1.08 (inactive) in test [8] and 0.404 in [9]. Further, the composite z-score in test [4] was -1.92 (inactive); in test [10], -0.0091.

Turning to `COc1ccc(NN2C(C(O)c3ccco3)C=CC3C(=O)N(C4CCCCC4)C(=O)C32)cc1` (stereo not given), the z-score in [1] is 0.502; in test [2] it was -1.11 (inactive); in test [3], -1.59 (inactive); in test [5] it was 0.546 (inactive); in test [6], -0.0552 (inactive); in test [7], -0.624 (inactive). Further, the values for the z-score in test [8] and in [9] were -0.109 (inactive) and -1.55, respectively. Moreover, the composite z-score was 0.181 (inactive) in test [4] and 0.065 in test [10].

Regarding `C=CC[C@]1(C(=O)N(C)C)N=C(c2ccc(OCCCO)cc2)O[C@H]1c1ccccc1N=[N+]=[N-]`, the z-score in test [1] was 0.146; in test [2], 0.136 (inactive); in test [3] it was -1.54 (inactive); in test [5], 0.286 (inactive); in test [6] it was 0.446 (inactive); in test [7], -0.0751 (inactive). Moreover, the values for the z-score in test [8] and in test [9] were -0.179 (inactive) and -1.32, respectively. Also, the composite z-score in test [4] was 0.25 (inactive); in test [10] it was 0.121.

Take `C[C@]1(C(=O)NC2CC2)c2ccccc2C(=O)N(Cc2ccc(OC(F)(F)F)cc2)[C@H]1c1ccc(CO)cc1`: the z-score in [1] is -0.268; in test [2], -0.708 (inactive); in test [3], 0.191 (inactive); in test [5], -0.109 (inactive); in test [6], -0.474 (inactive); in test [7], 0.0997 (inactive). Further, the z-score in test [8] is 0.054 (inactive); in test [9] it was -0.254. Moreover, the composite z-score in test [4] is 0.0758 (inactive); in [10], -0.225.
